In PubChem BioAssay AID1159580 (chemical genetic matrix, 2015):
Screen size: about 5,500 compounds; about 2,000 (36%) were called active. About 18% were inconclusive and are not listed. No stated cut-off is given here; in the data, active means normalized growth mostly below about 0.91 (no sharp cut-off); inconclusive means no clear call, values can overlap the other calls; inactive means mostly above about 0.92. Some of the results follow.

Experiment: chemical genetic growth profiling, strain panel (AID 1159580);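 further: tested at 20 µM; growth read once vehicle control cultures reached saturation at 30 °C; 1 = growth at the plate median or of vehicle wells; lower values mean less growth of the strain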
Details: growth OD

Measured: normalized growth

Nc1ccc(C(=O)O)cc1
inactive: S. cerevisiae deletion strains, locus YJR066W, strain TOR1, active compounds read low 0.968 | S. cerevisiae deletion strains, locus YJR075W, strain HOC1, active compounds read low 1.01 | S. cerevisiae deletion strains, locus YKL009W, strain mrt4, active compounds read low 1.02 | S. cerevisiae deletion strains, locus YKL068W, active compounds read low 0.993 | S. cerevisiae deletion strains, locus YKL085W, strain MDH1 (second series), active compounds read low 0.998 | S. cerevisiae deletion strains, locus YKL085W, strain MDH1, active compounds read low 0.998 | S. cerevisiae deletion strains, locus YKL160W, strain elf1, active compounds read low 1.03 | S. cerevisiae deletion strains, locus YKL190W, strain CNB1, active compounds read low 0.996 | S. cerevisiae deletion strains, locus YKR001C, strain vps1, active compounds read low 1.01 | S. cerevisiae deletion strains, locus YKR026C, strain gcn3, active compounds read low 1.04 | S. cerevisiae deletion strains, locus YKR091W, strain srl3, active compounds read low 1.02 | S. cerevisiae deletion strains, locus YLL001W, strain dnm1, active compounds read low 1.03 | S. cerevisiae deletion strains, locus YLL026W, active compounds read low 1.04 | S. cerevisiae deletion strains, locus YLL041C, strain sdh2, active compounds read low 1.02 | S. cerevisiae deletion strains, locus YLR027C, strain aat2, active compounds read low 1.02 | S. cerevisiae deletion strains, locus YLR039C, strain RIC1, active compounds read low 0.996 | S. cerevisiae deletion strains, locus YLR058C, strain SHM2, active compounds read low 1.01 | S. cerevisiae deletion strains, locus YLR102C, strain apc9, active compounds read low 1.01 | S. cerevisiae deletion strains, locus YLR113W, strain HOG1, active compounds read low 1.01 | S. cerevisiae deletion strains, locus YLR221C, strain rsa3, active compounds read low 1.02 | S. cerevisiae deletion strains, locus YLR258W, strain gsy2, active compounds read low 1.01 | S. cerevisiae deletion strains, locus YLR262C, strain YPT6 (second series), active compounds read low 1.02 | S. cerevisiae deletion strains, locus YLR262C, strain YPT6, active compounds read low 1.07 | S. cerevisiae deletion strains, locus YLR268W, strain sec22, active compounds read low 1.02 | S. cerevisiae deletion strains, locus YLR320W, strain mms22, active compounds read low 1.01 | S. cerevisiae deletion strains, locus YLR330W, strain CHS5, active compounds read low 1.01 | S. cerevisiae deletion strains, locus YLR342W, strain FKS1 (second series), active compounds read low 1.02 | S. cerevisiae deletion strains, locus YLR342W, strain FKS1, active compounds read low 1.05 | S. cerevisiae deletion strains, locus YLR357W, strain rsc2, active compounds read low 1.03 | S. cerevisiae deletion strains, locus YLR370C, strain arc18, active compounds read low 1.02 | S. cerevisiae deletion strains, locus YLR371W, strain rom2, active compounds read low 1.01 | S. cerevisiae deletion strains, locus YLR384C, strain iki3, active compounds read low 1.01 | S. cerevisiae deletion strains, locus YLR418C, strain cdc73, active compounds read low 1.03 | S. cerevisiae deletion strains, locus YML016C, strain PPZ1, active compounds read low 1.01 | S. cerevisiae deletion strains, locus YML032C, strain rad52, active compounds read low 1.01 | S. cerevisiae deletion strains, locus YML120C, strain ndi1, active compounds read low 1.04 | S. cerevisiae deletion strains, locus YML124C, strain tub3, active compounds read low 1.01 | S. cerevisiae deletion strains, locus YMR058W, strain fet3, active compounds read low 1.04 | S. cerevisiae deletion strains, locus YMR078C, strain ctf18, active compounds read low 1.02 | S. cerevisiae deletion strains, locus YMR125W, strain sto1, active compounds read low 1.01 | S. cerevisiae deletion strains, locus YMR129W, active compounds read low 1.03 | S. cerevisiae deletion strains, locus YMR205C, strain PFK2, active compounds read low 1.03 | S. cerevisiae deletion strains, locus YMR223W, strain ubp8, active compounds read low 1.01 | S. cerevisiae deletion strains, locus YMR231W, strain pep5, active compounds read low 1.02 | S. cerevisiae deletion strains, locus YMR263W, strain SAP30, active compounds read low 1 | S. cerevisiae deletion strains, locus YMR307W, strain GAS1, active compounds read low 1.05 | S. cerevisiae deletion strains, locus YNL067W, strain RPL9B, active compounds read low 1 | S. cerevisiae deletion strains, locus YNL071W, strain lat1, active compounds read low 1.01 | S. cerevisiae deletion strains, locus YNL183C, strain NPR1, active compounds read low 0.953 | S. cerevisiae deletion strains, locus YNL209W, strain ssb2, active compounds read low 1.02 | S. cerevisiae deletion strains, locus YNL233W, strain BNI4, active compounds read low 1.01 | S. cerevisiae deletion strains, locus YNL248C, strain rpa49, active compounds read low 1.05 | S. cerevisiae deletion strains, locus YNL250W, strain rad50, active compounds read low 1.01 | S. cerevisiae deletion strains, locus YNL271C, strain bni1, active compounds read low 1.03 | S. cerevisiae deletion strains, locus YNL298W, strain CLA4, active compounds read low 1.01 | S. cerevisiae deletion strains, locus YNL307C, strain MCK1, active compounds read low 1.01 | S. cerevisiae deletion strains, locus YNL322C, strain KRE1 (second series), active compounds read low 1.01 | S. cerevisiae deletion strains, locus YNR049C, strain mso1, active compounds read low 1.02 | S. cerevisiae deletion strains, locus YNR052C, strain pop2, active compounds read low 1 | S. cerevisiae deletion strains, locus YOL006C, strain TOP1, active compounds read low 1.06 | S. cerevisiae deletion strains, locus YOL012C, strain htz1 2.07 | S. cerevisiae deletion strains, locus YOL147C, strain pex11, active compounds read low 1.01 | S. cerevisiae deletion strains, locus YOR001W, strain rrp6, active compounds read low 1.05 | S. cerevisiae deletion strains, locus YOR061W, strain CKA2, active compounds read low 1.01 | S. cerevisiae deletion strains, locus YOR069W, strain VPS5, active compounds read low 1.01 | S. cerevisiae deletion strains, locus YOR070C, strain gyp1, active compounds read low 1.01 | S. cerevisiae deletion strains, locus YOR080W, strain dia2, active compounds read low 1.04 | S. cerevisiae deletion strains, locus YOR083W, strain WHI5, active compounds read low 1.05 | S. cerevisiae deletion strains, locus YOR106W, strain vam3, active compounds read low 1.04 | S. cerevisiae deletion strains, locus YOR136W, strain idh2, active compounds read low 1.02 | S. cerevisiae deletion strains, locus YOR144C, strain elg1, active compounds read low 1.01 | S. cerevisiae deletion strains, locus YOR184W, strain ser1, active compounds read low 1.02 | S. cerevisiae deletion strains, locus YOR231W, strain MKK1, active compounds read low 1.01 | S. cerevisiae deletion strains, locus YOR265W, strain rbl2, active compounds read low 1.01 | S. cerevisiae deletion strains, locus YOR270C, strain vph1, active compounds read low 1.07 | S. cerevisiae deletion strains, locus YOR290C, strain snf2, active compounds read low 1.01 | S. cerevisiae deletion strains, locus YOR316C, strain cot1, active compounds read low 1.01 | S. cerevisiae deletion strains, locus YPL051W, strain arl3, active compounds read low 1.04 | S. cerevisiae deletion strains, locus YPL078C, strain atp4, active compounds read low 1.05 | S. cerevisiae deletion strains, locus YPL106C, strain sse1, active compounds read low 1.03 | S. cerevisiae deletion strains, locus YPL240C, strain hsp82, active compounds read low 1.01 | S. cerevisiae deletion strains, locus YPL256C, strain CLN2, active compounds read low 1.02 | S. cerevisiae deletion strains, locus YPR119W, strain clb2, active compounds read low 1 | S. cerevisiae deletion strains, locus YPR141C, strain kar3, active compounds read low 1.01 | S. cerevisiae deletion strains, locus YPR163C, strain tif3, active compounds read low 1.02 | S. cerevisiae deletion strains, locus YPR167C, strain met16, active compounds read low 1.02 | S. cerevisiae deletion strains, strain wtn01, active compounds read low 1.02 | S. cerevisiae strains, strain wild type, active compounds read low 1
